These results are taken from the OligoGym collection.
Note: reference of the scale not given here.

The first assay concerns the target KIAA1217. Briefly: pooled miR-30 sensor sort-seq; sequence = guide strand. The conditions noted are these: shRNA.
TATTTTGTAGCTCTGGTCTGTG yielded a sensor-assay potency score (higher = more potent) of 0.157.
Sequence TTTTTTTAAATGTAACTCCGAC yielded a sensor-assay potency score (higher = more potent) of -0.293.
Consider TTTTTGTCTCTCTTGCTCCACT, for which the sensor-assay potency score (higher = more potent) is -0.52.

For another assay, the target named is KIAA1279. Described as above. The conditions noted are these: shRNA.
For the sequence TAGGTTATGAGTATAAACCTTT, the sensor-assay potency score (higher = more potent) was -0.128.
TATACTGATTATATAGTGCTTC showed a sensor-assay potency score (higher = more potent) of 0.382.
Still for that read-out and setting: to TAGTACTTCAGTGCTGACTTAT belongs -0.671; to TTCTTTGATGATAAAGCTCTGG, -0.681.
On to TTCAATATTGCACATTTCCTTT, for which the sensor-assay potency score (higher = more potent) is -0.873.
Still for that read-out and setting: to TTTTTGATCTCTCTTGTTCAGT belongs -0.606; to TAAAGCTCTAAGTTCAGACTGT, 0.562; to TTGAGCTAGGTAATATAGGTTA, -0.261.
The same measure, in the same setting: the same measure for TTAATAGGAAACAAGCATCTAA: 0.679; for TAGCTCAACTTCTATTTCCTGG: 0.213.
The same measure, in the same setting: to TAGCTTATTGATGTAAAACTGT belongs -0.47.

Another assay deals with KIAA2018. Described as above. The settings on record: shRNA.
TTTGTGTTGAGTTAGACGCTGA gave a sensor-assay potency score (higher = more potent) of 0.486.
On the same count and under the same terms, the same measure for TTTCTGCATCTGAACTTCCTGT: -0.663; for TTTCTGTACAGAAACATTGGGG: -0.202.
The same measure, in the same setting: to TCTGCTTCCAACATCCTGCTGT belongs 0.86.
Still for that read-out and setting: to TAGATTATAAGTACTAGCTAGT belongs 0.0786; to TTGAGCTGGAACATGCTGCTGC, 0.733; to TATCTGATGAATCTTGCTCAAC, -1.15.
The sequence TTGCTGGTCACATCTTCTCTTG registered a sensor-assay potency score (higher = more potent) of -1.17.
Still for that read-out and setting: the same measure for TAGATTTCGATACAGACTCAGG: -1.04; for TTGTTGTAGATGACAAACCAGG: -1.34; for TTGACTAATTCGAAAAGCCTGG: -0.327.
Still for that read-out and setting: to TAAACTTCCACTGTTTACCTTC belongs 0.292.

The target in another assay is KIF21A. The description is as above. The conditions noted are these: shRNA.
Regarding TTCTAGTTCATCAATCAGCTTT, the sensor-assay potency score (higher = more potent) was -0.0186.
Turning to TATACATTGAATGTAGATCTGC, the sensor-assay potency score (higher = more potent) is -0.0184.
Still for that read-out and setting: the same measure for TTGCAGAACAAGCATCTCCAAG: -1.19; for TTTTATATAACTATGAATCATA: -0.753.
On the same count and under the same terms, to TTTCATTTCCATCACATCCTGC belongs 0.0152.
In turn, TTGAGCTGCTTGAAGTCTCTGC returned a sensor-assay potency score (higher = more potent) of 0.624.
Consider TAGTAGTCTTGTTAGCTTGGAA, for which the sensor-assay potency score (higher = more potent) was -0.0525.
As to TTGCTGACTAGCTCTGTCCTGA, the sensor-assay potency score (higher = more potent) amounted to 0.278.
The same measure, in the same setting: to TTGAATGTAGATCTGCTCTTGC belongs 0.95.
Turning to TTGATTTGCTGACTAGCTCTGT, the sensor-assay potency score (higher = more potent) worked out at 0.32.
Same read-out and setting: the same measure for TTCAACTGAGCAATCTCTCTGT: 0.68.
Still for that read-out and setting: to TTGTTTGAGTCGACCTTCCAGT belongs -0.666.
